Screening data as filed in PubChem.
CDK5 p35 inh – blocks human CDK5/p35 kinase activity | Recombinant CDK5/p35, ADP-Glo luminescence, 60 min | inhibition, % at 10 µM | 330,000 tested, 0.01% active | AID 488839;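 active = highest replicate inhibition of at least 50% and at least 75% of replicates reaching 50%; inconclusive = only one of the two criteria met; inactive = both criteria failed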
dFosB act – mouse delta FosB homodimer activation; 340,000 tested, 0.99% active; activation, % at 25 µM; purified delta FosB, TAMRA-CDK5 oligo fluorescence polarization; percent of positive-control signal above neutral wells; P13346; AID 493131;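 active = mean activation above about 17%, with every replicate also reaching it, limit read from the data, passing the limit was not always enough; inconclusive = only one of the two conditions met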
Target sequence (P13346 whole entry, looked up): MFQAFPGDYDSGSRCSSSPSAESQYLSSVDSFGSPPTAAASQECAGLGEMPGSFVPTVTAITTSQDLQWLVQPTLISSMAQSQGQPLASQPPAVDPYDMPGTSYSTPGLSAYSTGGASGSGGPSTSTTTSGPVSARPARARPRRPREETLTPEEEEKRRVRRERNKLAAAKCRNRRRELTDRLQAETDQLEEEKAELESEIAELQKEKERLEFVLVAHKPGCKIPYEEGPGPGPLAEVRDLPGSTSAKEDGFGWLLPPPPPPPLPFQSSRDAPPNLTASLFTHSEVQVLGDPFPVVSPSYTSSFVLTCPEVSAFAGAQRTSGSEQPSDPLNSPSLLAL
esBAF inh – SWI/SNF esBAF complex inhibition; 350,000 tested, 2% active; AID 602393; reporter increase, % at 12.5 µM; mouse ES cells, Bmi1-luciferase knock-in reporter, 24 h; 100% = twice the neutral-well signal; in the data active = activation above about 40%; inconclusive = no clear call, values can overlap the other calls;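 note: a rise in the Bmi1 reporter signal indicates esBAF inhibition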
SMARCA2 act – SMARCA2 function activation, primary screen; MG213 cells, MMTV-luciferase reporter, dexamethasone, overnight; activation, % at 9.1 µM; 370,000 tested, 1% active; AID 652017; in the data active = activation above about 7.8%
Rtt109 HAT inh – inhibitors of Candida albicans Rtt109/Vps75 histone acetyltransferase; Q5AAJ8; purified Rtt109/Vps75, ThioGlo CoA-SH fluorescence, 4 h; inhibition, % at 34.9 µM; 330,000 tested, 0.16% active; AID 540336;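 active = inhibition of at least 50% in every replicate; inconclusive = best replicate reaches 50% inhibition but some replicates fall short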
DYRK1A inh – inhibitors of rat Dyrk1A kinase | Q63470 | ADP-Glo luminescence, NFATc1 peptide | inhibition, % at 12.5 µM | 310,000 tested, 0.43% active | AID 504441; in the data active = inhibition above about 50%
Hits are given with their value; - = inactive; ? = inconclusive; . = no result given. Only some compounds are listed: those with a hit (about 3.2% of all), similar ones and a draw of the others.

SMILES	CDK5 p35 inh	dFosB act	esBAF inh	SMARCA2 act	Rtt109 HAT inh	DYRK1A inh
O=C(NC(=S)Nc1ccccc1O)c1ccc(-c2ccc(Cl)cc2)o1	-	-	-	-	-	-
O=C(Nc1ccccc1F)c1ccc2sc([C@@H]3O[C@H](CO)[C@H](O)[C@H](O)[C@H]3O)nc2c1	.	.	-	-	.	.
C[C@H]1CN([C@@H](C)CO)C(=O)Cc2cc(NC(=O)CCN3CCOCC3)ccc2O[C@@H]1CN(C)C(=O)Nc1ccc(F)cc1	.	.	-	.	.	.
Cc1ccc(C(=O)Nc2ccc(C(=O)/C=C/c3cccs3)cc2)cc1	-	-	69	-	-	-
COCCN1Cc2cccc(C(=O)Nc3ccc(-c4nc5ccccc5[nH]4)cc3)c2C1=O	-	-	.	-	55	-
Cc1ccc(C(=O)CSc2nnc3n2CCCCC3)s1	-	-	65	-	-	.
CC(=O)c1cccc(NC(=S)NC(=O)c2ccc(C)cc2Cl)c1	-	-	60	-	-	-
CC(=O)N(C)C[C@@H]1Oc2ncc(C#Cc3ccccc3)cc2C(=O)N([C@H](C)CO)C[C@H]1C	.	.	-	.	.	.
COC(=O)C[C@H]1C[C@H]2c3cc(NC(=O)c4ccc5c(c4)OCO5)ccc3O[C@H]2[C@@H](CO)O1	.	.	-	.	.	.
O=C(OCc1ccc(Br)cc1)c1ccncc1	-	-	-	-	57	-
COc1ccccc1C(=O)Nc1ccc2c(c1)C(=O)N(C)C[C@H](OC)[C@H](C)CN(CC1CC1)[C@H](C)CO2	.	.	-	.	.	.
O=C(NC[C@@H]1[C@H](c2ccccc2)[C@@H](CO)N1C(=O)Cc1cccnc1)C1CC1	.	.	-	.	.	.
C[C@@H]1CCCCO[C@H](CN(C)C(=O)Nc2ccc(C(F)(F)F)cc2)[C@@H](C)CN([C@@H](C)CO)C(=O)c2cc(NC(=O)C3CCCCC3)ccc2O1	.	.	-	.	.	.
COC(=O)C(Cc1c[nH]c2ccccc12)NC(=O)c1ccc2nc[nH]c2c1 (stereo unspecified)	-	-	77	-	-	-
C[C@@H]1CCCCO[C@@H](CN(C)C(=O)CCCN(C)C)[C@H](C)CN([C@@H](C)CO)C(=O)c2cc(NC(=O)CCC(F)(F)F)ccc2O1	.	.	-	.	.	.
COc1cccc(NC(=O)Nc2ccc(C(C)(C)C)cc2)c1	-	-	57	-	-	-
S=C(N/N=C/c1cccs1)NC1CC2CCC1C2 (stereo unspecified)	-	-	.	-	-	.
C[C@H]1CN([C@@H](C)CO)C(=O)c2cc(N(C)C)ccc2O[C@@H]1CN(C)CC1CCCCC1	.	.	-	.	.	.
Cc1cc(C)c(N=Cc2c(O)c3ccccc3oc2=O)c(C)c1	-	-	57	-	-	-
CCC(=O)Nc1cccc(NC(=S)NC(=O)c2ccc(C)cc2)c1	-	-	96.0	-	-	-
C=CCc1c(C)nc2ccc(C(=O)OCC)cc2c1Cl	-	-	53	-	-	-
Cc1ccc(Cc2c(-c3ccc(Br)cc3)nc3ccc(Br)cn23)cc1	.	.	66	-	.	.
O=[N+]([O-])c1ccc(Sc2cccc[n+]2[O-])c2nonc12	-	-	.	-	122.9	-
c1ccc2c(c1)NC(c1ccncc1)n1c-2nc2ccccc21 (stereo unspecified)	-	-	.	-	-	-
O=C(/C=C\Nc1ccc2c(c1)OCO2)c1ccc(Cl)s1	-	-	52	-	-	-
SMILES	CDK5 p35 inh	dFosB act	esBAF inh	SMARCA2 act	Rtt109 HAT inh	DYRK1A inh
COc1cccc(S(=O)(=O)N(C)C[C@H]2Oc3ncc(-c4cccc(C(=O)N(C)C)c4)cc3C(=O)N([C@@H](C)CO)C[C@@H]2C)c1	.	.	-	.	.	.
COc1cccc(/C(C)=N/N=C(\C)c2cccc(OC)c2)c1	-	-	70	-	-	-
COc1ccc(NC(=O)N(C)C[C@H]2OCCCC[C@@H](C)Oc3ccc(NC(=O)CCC(F)(F)F)cc3C(=O)N([C@@H](C)CO)C[C@@H]2C)cc1	.	.	-	.	.	.
COc1ccccc1-c1cn(CC[C@@H]2CC[C@H](NC(=O)c3cnccn3)[C@@H](CO)O2)nn1	.	.	-	.	.	.
CO[C@H]1CN(C)C(=O)c2ccc(NS(C)(=O)=O)cc2OC[C@H](C)N(Cc2cccnc2)C[C@@H]1C	.	.	-	.	.	.
COc1cc(/C=C/c2ccc3cccc(O)c3n2)cc(OC)c1OC	-	-	-	-	-	.
Cc1ccc(C(=O)CCC2CCCCC2=O)cc1 (stereo unspecified)	-	-	45	-	-	-
COc1cc2c(cc1OC)CN(c1nc(-c3cccnc3)nc3ccccc13)CC2	-	34	-	-	-	-
COc1cccc(NC(=O)c2c(C)nn(-c3ccccc3)c2Cl)c1	-	-	50	-	-	-
Cc1cc(C(=O)Nc2cccc3c2O[C@H](CN(C)Cc2ccc(Oc4ccccc4)cc2)[C@@H](C)CN([C@@H](C)CO)C3=O)n(C)n1	.	.	-	.	.	.
COc1ccc(/C=C2\NC(=S)N(CC3CCCO3)C2=O)c(OC)c1 (stereo unspecified)	-	-	47.9	-	-	-
CN(C)/C=C/C(=O)c1ccc(Oc2ccccc2)cc1	-	-	51	-	-	-
